# A selection: hits, their analogues and other compounds. The true share with any hit is near 14%.
# A350 fluor = qHTS Assay for Spectroscopic Profiling in A350 Spectral Region | 59,000 tested, 11% active | max dye-equivalent concentration, M | Compound autofluorescence, 340/450 nm, Alexa 350 dye-equivalents; active compounds read high | AID 590, 2007; in the data active = max dye-equivalent concentration above about 10 nM
# 4MU fluor = qHTS Assay for Spectroscopic Profiling in 4-MU Spectral Region; compound autofluorescence, 340/450 nm, 4-MU equivalents; active compounds read high; max dye-equivalent concentration, M; 59,000 tested, 11% active; in the data active = max dye-equivalent concentration above about 10 nM
#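 Intrinsic fluorescence at 340/450 nm (ex/em) was read after 15 min at room temperature in pH 8.0, 100 mM Tris. Each compound concentration expressed as 4-MU-equivalent concentration from a six-point 4-MU standard series on each plate.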
# HADH2 inhib = qHTS Assay for Inhibitors of HADH2 (Hydroxyacyl-Coenzyme A Dehydrogenase, Type II); 3-hydroxyacyl-CoA dehydrogenase type-2 (Homo sapiens), Q99714; recombinant HADH2, NADH fluorescence, beta-hydroxybutyryl-CoA; Potency, µM (titrated, usually from 57.1 µM), for inactives: top-dose activity change, negative = inhibition, actives largely listed as inhibitors; 73,000 tested, 3.4% active; AID 886, 2007; note: potency is the fitted concentration of half-maximal effect; % is set by controls: 0 for no effect and ±100 for the full control effect; nearly all actives have a fitted effect of over 60% in size
# Target sequence (Q99714 whole entry, looked up, one chain of several): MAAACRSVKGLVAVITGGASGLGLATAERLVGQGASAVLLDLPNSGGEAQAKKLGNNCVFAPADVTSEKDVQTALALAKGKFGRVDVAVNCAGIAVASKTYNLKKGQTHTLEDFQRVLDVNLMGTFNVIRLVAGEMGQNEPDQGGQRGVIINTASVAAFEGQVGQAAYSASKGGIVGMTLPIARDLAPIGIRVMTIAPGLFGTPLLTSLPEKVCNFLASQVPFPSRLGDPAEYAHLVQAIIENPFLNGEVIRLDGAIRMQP
#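 NADH fluorescence (ex 360/em 450 nm) read every 30 s for 4 min; activity taken as last-minus-first time point difference. Enzyme 20 nM, NAD+ 1 mM, beta-hydroxybutyryl-CoA 90 uM, pH 9.0 Tris buffer.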
# AID923 = qHTS Assay for Allosteric/Competitive Inhibitors of Caspase-1: Spectroscopic Profiling in AFC Spectral Region. compound fluorescence, AFC spectral region (405/520 nm). 75,000 tested, 1.1% active. AID 923, 2007. Potency, µM (titrated, usually from 57.5 µM), for inactives: at the highest dose fluorescence increase, usual class: activators; note: potency is the fitted concentration of half-maximal effect; 0% is about no effect
#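 Baseline compound fluorescence (AFC region, 405 nm ex/520 nm em) taken from the intercept of kinetic reads with 50 nM caspase-1 and 5 uM Ac-WEHD-AFC; normalized to an on-plate AFC standard curve; compounds titrated up to 57 uM.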
# CRE-bla Fsk = Cell signaling CRE-BLA (Fsk stim); 71,000 tested, 2.5% active; AID 662, 2007; Potency, µM (doses to about 38.2 µM), inactives show top-dose activity change, negative = inhibition, hits mostly activators; CHO CRE-bla reporter (cAMP response element driving beta-lactamase), forskolin EC10, beta-lactamase ratio; active = well fitted activation curve with a large enough effect in the signal ratio, with a control signal flat, not every such curve was filed as active; the % refers to the signal ratio; note: potency is the fitted concentration of half-maximal effect; % of control where 0% means no effect
#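 Modulation of forskolin signalling: compounds in titration series added with EC10 NKH 477 to CHO cells carrying a CRE-driven beta-lactamase reporter, 3 h, 37C. CCF4 FRET ratio (460/530 nm, ex 405 nm) gives %activity and AC50.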
# HSD17B inh = qHTS Assay for Inhibitors of HSD17B4, hydroxysteroid (17-beta) dehydrogenase 4; 3-hydroxyacyl-CoA dehydrogenase type-2 (Homo sapiens), Q99714; recombinant HSD17B10, NADH fluorescence kinetic; Potency, µM (highest dose often 57.1 µM), for inactives: top-dose activity change, negative = inhibition, actives largely listed as inhibitors; 75,000 tested, 7.6% active;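 note: the protocol describes HADH2 (HSD17B10) and not the HSD17B4 of the title; potency is the fitted concentration of half-maximal effect; % is set by controls: 0 for no effect and ±100 for the full control effect; nearly all actives have a fitted effect of over 70% in size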
#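 His-tagged E. coli-expressed HADH2 at 20 nM in 100 mM Tris-HCl pH 9.0 with 0.01 % Tween-20, preincubated 15 min with compound at room temperature. Reaction with 1 mM NAD+ and 90 uM beta-hydroxybutyryl coenzyme A; NADH fluorescence (360/450 nm) read kinetically over 4 min, last minus first point.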
# CHO tox 24h = Cell Viability - CRE-beta lactamase CHO cell - 24 hr assay; shares compounds with CRE-bla Fsk; activity, negative = viability loss, % at 46.1 µM; CRE-bla CHO viability, ATP luminescence, 24 h; 120 tested, under 10 active
# CHO tox 40h = Cell Viability - CRE-beta lactamase CHO cell - 40 hr assay. shares compounds with CRE-bla Fsk. CRE-bla CHO viability, ATP luminescence, 40 h. Potency, µM, without a hit: max response, actives largely listed as inhibitors. 120 tested, under 10 active. AID 906, 2007
# CREB luc CRC = Confirmation Concentration-Response Assay for Cell signaling CRE-BLA (Fsk stim) - HEK293 CREB Luciferase. AID 907, 2007. shares compounds with CRE-bla Fsk. HEK293 CRE-luc2P, NKH477 EC10 potentiation, luminescence, 4 h. 120 tested, 80% active. Potency, µM (top dose mostly 38.3 µM), without a hit: at the highest dose activity, positive = activation, usual class: activators
# Starred values were filed as active, the others as inactive; i = inactive; ? = inconclusive; . = not tested or not shown; [ ] = dose if it differs, or a comment. Unless noted, calls come from the whole dose curve; as a rule, active = well fitted curve in the direction sought with a large enough effect; inconclusive = small, poorly fitted or top-dose-only effect, or another doubt; inactive = no such curve, though single readings can be large; an effect the other way counts as inactive or inconclusive.
SMILES,A350 fluor,4MU fluor,HADH2 inhib,AID923,CRE-bla Fsk,HSD17B inh,CHO tox 24h,CHO tox 40h,CREB luc CRC
O=C1c2ccccc2C(=O)c2c1ccc(N1C(=O)c3ccccc3C1=O)c2-c1c(N2C(=O)c3ccccc3C2=O)ccc2c1C(=O)c1ccccc1C2=O,i,i,-5.0%[11.4 µM],.,1.9%[7.6 µM],.,.,.,.
COC(=O)[C@@]1(Cc2ccc(F)cc2)[C@H]2c3cc(C(=O)N4CCCC4)n(CC4CC4)c3C[C@H]2CN1C(=O)c1ccccc1,.,.,5.3%,-0.2%,-6.3%,-25.9%,.,.,.
CCNc1nc(NC(C)(C)C)nc(N(C#N)CC)n1,i,i,12.5%,2.4%,?,-5.0%,-12.2,-25.0%,1.26µM*
Cc1nn(-c2ccccc2)c2sc(C(=O)N(CC(=O)NC(C)(C)C)Cc3ccco3)cc12,i,i,-6.9%,1.6%,18.4%,-29.1%,?,?,12.6µM*
CCOC(=O)c1cnc2c(cnn2CC)c1NN=C(C)C,1.98e-08M*,3.16e-08M*,?,-0.3%,1µM*,?,-17.6,?,3.16µM*
Cc1nc(NCc2ccc3c(c2)OCO3)c2oc3ccccc3c2n1,i,i,-4.9%,-0.5%,2.51µM*,-12.2%,-8.0,-19.0%,12.6µM*
CC[C@H]1C2=C3C(CC[C@H]4C(OCc5ccc(F)cc5C(F)(F)F)OC[C@](C)([C@@H]34)N(C(=O)OC(C)(C)C)C2)C2COC(=O)OCC21 (some centres not stated),.,.,19.9%,0.3%,-7.7%,5.5%,.,.,.

# Bioassay records as filed in PubChem BioAssay.
